# Experimental data: ChEMBL document CHEMBL1157539, “Thousands of chemical starting points for antimalarial lead identification” (Nature, 2010)
# Tested on: Plasmodium falciparum
# Assay: GSK_TCMDC: Inhibition of Plasmodium falciparum 3D7 in whole red blood cells, using parasite LDH activity as an index of growth. Test compounds present at 2uM
# Type: functional
row,Compound,Inhibition [%]
1,COc1cc2nc(-c3ccccc3)nc(N3CCN(C(=O)c4ccco4)CC3)c2cc1OC,89
2,CC(C)[C@H](NC(=O)c1c(CN2CCC(N3CCCCC3)CC2)c(-c2ccccc2)nc2cc(O)ccc12)c1ccccc1,100
3,COc1ccc2c(c1)OC(C)(C)CC2=NOS(=O)(=O)c1ccc(C)cc1,97
4,COC(=O)c1cccc(CNCc2ccc(-c3ccc(-c4nc5cc(F)ccc5[nH]4)cc3)cc2)c1.O=C(O)C(F)(F)F,100
5,Cc1cc(C)n(Cc2ccc(C(=O)NCC3CCCCC3)cc2)n1,95
6,COc1cc2c(OC)cccc2cc1CNCCCCCCNCc1cc2cccc(OC)c2cc1OC.CS(=O)(=O)O,95
7,CCN(CC)CCNc1ccnc2[nH]c3ccc(I)cc3c12,100
8,Cc1cc(NCCC(=O)NCCOc2ccccc2)nc(Nc2ccccc2)n1.O=C(O)C(F)(F)F,94
9,C=C1C[C@@H](n2cnc3c(NC(=O)c4ccccc4)ncnc32)[C@@H](F)[C@@H]1OC(c1ccccc1)(c1ccccc1)c1ccccc1,98
10,CC(C)(CNCc1ccccc1)c1nc(-c2ccc(Cl)c(O)c2)c(-c2ccncc2)[nH]1.Cl,100
11,O=C(/C=C/c1cccc(Cl)c1)N1CCC(C(O)CN2CCC3(CC2)CN(C(=O)/C=C/c2cccc(Cl)c2)c2ccccc23)CC1 (stereo unspecified),91

# Tested on: Plasmodium falciparum
# Assay: GSK_TCMDC: Inhibition of Plasmodium falciparum Dd2 in whole red blood cells, using parasite LDH activity as an index of growth. Test compounds present at 2uM
# Type: functional
row,Compound,Inhibition [%]
1,CN(N=Cc1ccccc1)C(=N)NCCCC#Cc1cccc(CN2CCCC2)c1,3
2,COCCNCc1cccc(-c2ccc3nccc(Nc4cc(O)ccc4C)c3c2)c1,92
3,O=C(NCCN1CCCCC1)c1ccc(Nc2nccc(Nc3ccc(Oc4ccccc4)cc3)n2)cc1,91
4,COc1cc(C(=O)NCCCN2CCN(c3cccc(Cl)c3)CC2)ccc1-c1nc2cc(Cl)c(F)cc2[nH]1,81
5,O=C(O)C(F)(F)F.OCCN1CCN(Cc2cccc(-c3cccc(-c4nc5cc(F)ccc5[nH]4)c3)c2)CC1,99
6,CC(Nc1ncc(-c2ccsc2)c(-c2nccs2)n1)c1ccc2c(c1)OCCO2 (stereo unspecified),66
7,COc1cc(NC(=O)Nc2cccc3ccccc23)c(OC)cc1Cl,71
8,COc1ccc(CNC2Cc3ccccc3C2)cc1-c1ccc(S(=O)(=O)NCc2ccccc2)s1.O=C(O)C(F)(F)F,25
9,Fc1ccc(-c2oc(C3CCN(CCc4ccc(-c5noc(=S)[nH]5)cc4)CC3)nc2COCC(F)(F)F)cc1,95
10,O=C(Nc1cc(Cl)ccc1O)c1cc(-c2ccccc2O)no1,79
11,NC(=O)c1ccccc1OCC(=O)Nc1ccc(-c2cccc(-c3nc4cc(C(F)(F)F)ccc4[nH]3)c2)cc1,11
12,CCC(O)(C#Cc1c(C)nc(N)nc1N)CC,0
13,CCn1c(Sc2ccc(C#N)c([N+](=O)[O-])c2)nnc1-c1ccc(OC)cc1,94
14,Cc1cc(N[C@@H](Cc2ccccc2)C(=O)NC2CCCC2)nc(NCCc2ccc(F)cc2)n1.O=C(O)C(F)(F)F,61
15,CN(C)C(=O)c1ccc(CN(Cc2ccc3c(c2)OCCO3)Cc2ccc3c(c2)OCO3)cc1,95
16,Cc1ncccc1C(=O)Nc1ccc(-c2cccc(-c3nc4cccc(C)c4[nH]3)c2)cc1,31
17,Cc1cc(Nc2ncc(C#N)c(Nc3ccccc3C(N)=O)n2)ccc1N1CCN(C)CC1.Cl,94
18,CCCn1c(Sc2ccc(C#N)c([N+](=O)[O-])c2)nnc1-c1ccc(OC)cc1,95
19,Cc1ccc2nc(C)cc(Nc3ccccc3O)c2c1.Cl,6
20,CCC1(CC)CN(c2ccccc2)c2ccc(O)cc2S(=O)(=O)C1CC(C)C (stereo unspecified),89

row,Compound,Inhibition [%]
1,Cl.N=C(N)NN=Cc1ccc2c(c1)Cc1ccccc1-2,81
2,Cl.O=C(/C=C/c1cccc(Cl)c1)Nc1ccc2nc(CN3CCCC3)ccc2c1,42
3,Cc1cc(N2CCCC2)nc(Nc2ccc(NC(=O)c3ccco3)cc2)n1,43
4,CC(C)(C)CN1C(=O)C(c2ccccc2)(c2ccccc2)N=C1N.O=CO,94
5,CCc1cc(N2CCN(c3ccccc3F)CC2)nc(SCc2ccc(C(=O)NC3CC3)o2)n1,94
6,Cc1cccc2nc(-c3cccc(-c4ccc(NC(=O)Nc5ccsc5)cc4)c3)[nH]c12,99
7,Cc1ccc2[nH]c(C3CCCNC3)c(-c3ccncc3)c2c1 (stereo unspecified),22
8,O=C(c1cc(C(=O)NC2CCCCC2)c(=O)n(C2CCCCC2)c1)c1cc(F)ccc1O,98
9,CCN(c1cc(C)nc(Nc2ccc(Cl)cc2)n1)[C@H]1CCN(Cc2ccccc2)C1,31
10,COc1cc2nc(-c3ccccc3)nc(N3CCN(C(=O)c4ccco4)CC3)c2cc1OC,87
11,CC(C)[C@H](NC(=O)c1c(CN2CCC(N3CCCCC3)CC2)c(-c2ccccc2)nc2cc(O)ccc12)c1ccccc1,73
12,COc1ccc2c(c1)OC(C)(C)CC2=NOS(=O)(=O)c1ccc(C)cc1,12
13,COC(=O)c1cccc(CNCc2ccc(-c3ccc(-c4nc5cc(F)ccc5[nH]4)cc3)cc2)c1.O=C(O)C(F)(F)F,95
14,Cc1cc(C)n(Cc2ccc(C(=O)NCC3CCCCC3)cc2)n1,1
15,COc1cc2c(OC)cccc2cc1CNCCCCCCNCc1cc2cccc(OC)c2cc1OC.CS(=O)(=O)O,7
16,CCN(CC)CCNc1ccnc2[nH]c3ccc(I)cc3c12,95
17,Cc1cc(NCCC(=O)NCCOc2ccccc2)nc(Nc2ccccc2)n1.O=C(O)C(F)(F)F,55
18,C=C1C[C@@H](n2cnc3c(NC(=O)c4ccccc4)ncnc32)[C@@H](F)[C@@H]1OC(c1ccccc1)(c1ccccc1)c1ccccc1,97
19,CC(C)(CNCc1ccccc1)c1nc(-c2ccc(Cl)c(O)c2)c(-c2ccncc2)[nH]1.Cl,99
20,O=C(/C=C/c1cccc(Cl)c1)N1CCC(C(O)CN2CCC3(CC2)CN(C(=O)/C=C/c2cccc(Cl)c2)c2ccccc23)CC1 (stereo unspecified),38
